Source: PMC5540273 (PLoS ONE, 2017)

Assays:
Settings in all cases: concentration: 1 μM, replicates: in singlicate; n = 1
PRKCI = tested on: PRKCI
PRKCQ = tested on: PRKCQ
PRKD1 = tested on: PRKD1
PRKD2 = tested on: PRKD2
PRKD3 = tested on: PRKD3
PRKG1 = tested on: PRKG1
PRKG2 = tested on: PRKG2
PRKR = tested on: T1, PRKR
T1 construct: gene EIF2AK2

PRKX = tested on: PRKX
PRP4 = tested on: PRP4
PYK2 = tested on: T2, PYK2
T2 construct: gene PTK2B

QSK = tested on: QSK
RAF1 = tested on: RAF1
RET = tested on: RET
RIOK1 = tested on: RIOK1
RIOK2 = tested on: RIOK2
RIOK3 = tested on: RIOK3
RIPK1 = tested on: RIPK1
RIPK2 = tested on: RIPK2
RIPK4 = tested on: RIPK4
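Further: KINOMEscan kinase panel screen.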

Row | SMILES | %Inh (PRKCI) | %Inh (PRKCQ) | %Inh (PRKD1) | %Inh (PRKD2) | %Inh (PRKD3) | %Inh (PRKG1) | %Inh (PRKG2) | %Inh (PRKR) | %Inh (PRKX) | %Inh (PRP4) | %Inh (PYK2) | %Inh (QSK) | %Inh (RAF1) | %Inh (RET) | %Inh (RIOK1) | %Inh (RIOK2) | %Inh (RIOK3) | %Inh (RIPK1) | %Inh (RIPK2) | %Inh (RIPK4)
1 | [2H]C([2H])(c1cccc(C(F)(F)F)c1C)n1ccn2c(=O)nc(N3CCOCC3)cc12 [GSK2336394] | 22% | 9% | 17% | 4% | 27% | 0% | 0% | 0% | 14% | 18% | 4% | 0% | 10% | 14% | 23% | 6% | 0% | 0% | 7% | 5%
2 | CCn1cnc2c(N)ncnc21 [GW345098] | 13% | 0% | 9% | 0% | 23% | 13% | 0% | 0% | 0% | 1% | 8% | 13% | 3% | 0% | 30% | 6% | 8% | 11% | 1% | 6%
3 | Cc1cn2c(=O)cc(N3CCOCC3)nc2n1Cc1cccc(Cl)c1Cl [GSK2334006] | 31% | 28% | 0% | 10% | 18% | 0% | 0% | 0% | 24% | 0% | 13% | 0% | 22% | 21% | 56% | 29% | 4% | 0% | 14% | 6%
4 | N#Cc1ccc(-c2cc(-c3c[nH]nc3-c3ccccn3)ccn2)cc1 [GW693028] | 0% | 15% | 63% | 40% | 0% | 0% | 0% | 0% | 2% | 41% | 0% | 12% | 1% | 12% | 0% | 0% | 0% | 0% | 49% | 5%
5 | CC(C)Oc1ccc2c(-c3ccnc(Nc4ccc(N5CCN(C)CC5)cc4)n3)cnn2n1 [GW696155] | 26% | 0% | 86% | 97.6% | 100% | 0% | 4% | 92.2% | 0% | 95% | 42% | 23% | 0% | 56% | 99.9% | 90% | 95.4% | 40% | 15% | 27%
6 | NS(=O)(=O)c1cccc(-c2ccc3ncc(N4CCOCC4)nc3c2)c1 [GSK1535721] | 21% | 2% | 0% | 20% | 0% | 0% | 14% | 10% | 0% | 2% | 10% | 0% | 5% | 0% | 22% | 41% | 0% | 19% | 13% | 1%
7 | Cc1ccc(NC(=O)c2ccnc(N3CCN(C)CC3)c2)cc1-c1ccc(C(=O)NCC2CC2)cc1 [GW775604] | 0% | 0% | 0% | 2% | 0% | 0% | 0% | 0% | 0% | 0% | 0% | 0% | 10% | 0% | 0% | 0% | 0% | 0% | 0% | 0%
8 | O=C(NCCNc1ccnc(Nc2ccc(F)cc2)n1)c1cc2ccccc2s1 [GSK1379874] | 0% | 0% | 5% | 0% | 0% | 0% | 0% | 0% | 4% | 49% | 29% | 0% | 10% | 0% | 23% | 0% | 24% | 0% | 0% | 18%
9 | O=c1cc(N2CCOCC2)nc2n(Cc3cccc4ccccc34)ccn12 [GSK2333389] | 7% | 0% | 0% | 0% | 23% | 10% | 0% | 0% | 26% | 2% | 17% | 7% | 0% | 80% | 8% | 47% | 0% | 0% | 0% | 0%
10 | Cn1ccc2ncnc(Oc3ccc(NC(=O)Nc4ccncc4)c(Cl)c3)c21 | 0% | 0% | 14% | 0% | 0% | 3% | 0% | 0% | 0% | 14% | 0% | 0% | 12% | 1% | 0% | 0% | 23% | 0% | 0% | 0%
